Experimental data reported in PubChem BioAssay (NCI).
Compounds without any hit were thinned out: in the full panel of roughly 79,000, 15% have a hit. Unmarked numbers belong to inactive results. Cut-off read from the data, not from the text of the source: active = growth inhibition above about 70%; inactive = the rest.

assay: NCI Yeast Anticancer Drug Screen. Data for the bub3 strain (AID 167); details: S. cerevisiae bub3 mutant strain, at 50.0 µM, active compounds read high
Outline: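 Part of a panel of yeast mutants defective in DNA damage repair or cell cycle regulation. Each strain is grown with compound, and inhibition is calculated relative to solvent-treated cultures.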

Row | SMILES | growth inhibition
1 | CC(=O)Nc1cc(OC(C)=O)nc2c1CCC2 | -1.05%
2 | COc1ccc(/C=C2/SC(=Nc3ccccc3)N(NC(=O)Cc3ccccc3)C2=O)c(OC)c1 | -1.85%
3 | CCOc1c(OC)ccc(/C(C)=N\O)c1OCC | 11.3%
4 | CCCCCCCSSCCCCCCC | -16%
5 | CCc1occc(=O)c1O | 16.8%
6 | CC(=O)Nc1ccc(NC(=O)Nc2cccc(Cl)c2C)cc1 | 17.4%
7 | C=C(C)CN(Cc1ccccc1)C1CCCCCCC1 | 1.35%
8 | Nc1ccc(N)c2cc(S(=O)(=O)O)ccc12 | -16.2%
9 | O=C(O)c1c(Br)c(Br)c(Br)c(Br)c1C(=O)Nc1cc([N+](=O)[O-])ccc1O | 4.05%
10 | CC(=O)c1ccc2c(c1)-c1ccccc1C(=O)C2=O | -15.3%
11 | Cc1nc2c(c(-c3ccc(Cl)cc3)n1)Cc1c(ccc3ccccc13)O2 | -28.8%
12 | CC(=O)Nc1ccc2c(c1)Cc1cc(NC(C)=O)c(Cl)cc1-2 | -2.35%
13 | C=CC(C)(CCC=C(C)C)OC(C)=O (centres undefined) | 23.9%
14 | C[n+]1cccc(/C=C/c2ccc3cccc(O)c3n2)c1 | -42.4%
15 | CC1CCC(CCBr)CC1 (centres undefined) | 0.9%
16 | COc1ccc(COc2ccc([N+](=O)[O-])cc2)cc1 | -13.9%
17 | CN(C)/C=C(/N=C(C#N)C#N)C1OCCO1 | 3.8%
18 | CCCCCCOC(=O)/C=C1/OC(=O)c2ccccc21 | 11.4%
19 | CC1C=CC(C)c2c(-c3ccccc3)oc(-c3ccccc3)c21 (centres undefined) | -0.4%
